Bioassay records as filed in PubChem BioAssay.
RE007 growth inh = less growth of the S. pombe RE007 Vpr strain; 360,000 tested, 0.21% active; S. pombe RE007 Vpr strain, BacTiter-Glo ATP luminescence, 24 h; Potency, µM (titrated, usually from 92.2 µM), for inactives: top-dose activity change, negative = less growth, usual class: inhibitors; active means well fitted falling curve with a large enough effect; inconclusive means small, poorly fitted or top-dose-only effect; inactive means no such curve, though single readings can be large or run the other way; further: on the % scale 0 is the no-effect control and ±100 the full control effect; nearly all actives have a fitted effect of over 50% in size
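Fission yeast strain RE007, carrying one chromosomally integrated HIV-1 vpr copy, was seeded at OD 0.01 in PMG+AL medium with 23 nL pinned compound. After 24 h at 30 °C and 99% humidity, viability was read by BacTiter-Glo luminescence.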
SARS PLP yeast = SARS-CoV PLP inhibition in yeast; AID 485353; S. cerevisiae expressing SARS-CoV PLpro, growth rescue; 330,000 tested, 0.19% active; Potency, µM (top dose mostly 32.9 µM), without a hit: at the top dose activity, positive = growth rescue, hits mostly activators; further: 0% is about no effect; nearly all actives have a fitted effect of over 55% in size
Pf growth 96h = inhibits malaria parasite growth, 96 h; Potency, µM (doses to about 28.7 µM), for inactives: at the top dose activity change, negative = inhibition, most hits filed as inhibitors; P. falciparum luciferase reporter growth, 96 h; AID 504834; 320,000 tested, 6.9% active; active means well fitted inhibition curve with a large enough effect; inconclusive means small, poorly fitted or top-dose-only effect, or another doubt; inactive means no such curve, though single readings can be large or run the other way; further: on the % scale 0 is the no-effect control and ±100 the full control effect
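96 h incubation, 37 C, 5% CO2, of luciferase-reporter P. falciparum-infected RBCs (2% hematocrit, 0.05% parasitemia final) with test compounds; endpoint luminescence.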
NS1 inh = influenza NS1 inhibition; 270,000 tested, 0.4% active; Potency, µM (series often up to 46.1 µM), without a hit: top-dose activity, positive = more growth; AID 2326; further: actives are rising curves; nearly all actives have a fitted effect of over 50% in size
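Growth recovery, yeast-based: influenza A NS1 expressed in S. cerevisiae causes slow growth, and suppressors are detected by OD600. The parent strain without NS1 is used as positive control.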
Pf growth 48h = inhibits P. falciparum growth in the first generation, 48 h; Potency, µM (series often up to 28.7 µM), inactives show top-dose activity change, negative = inhibition, most hits filed as inhibitors; 310,000 tested, 5.9% active; AID 504832; P. falciparum luciferase growth in erythrocytes, 48 h; active means well fitted inhibition curve with a large enough effect; inconclusive means small, poorly fitted or top-dose-only effect, or another doubt; inactive means no such curve, though single readings can be large or run the other way; further: on the % scale 0 is the no-effect control and ±100 the full control effect
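In quantitative HTS format, infected erythrocytes bearing luciferase-reporter parasites were treated for a single generation at 37 C. Luminescence after adding detection reagent served as the growth measure.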
* = called active by the depositor; ? = inconclusive; / = no result shown; [ ] = remark or other dose. A selection: hits, their analogues and other compounds. The true share with any hit is near 9.5%. Unless noted, the call rests on the fitted dose curve. Potency means the concentration at half of the fitted maximal effect.

SMILES | RE007 growth inh | SARS PLP yeast | Pf growth 96h | NS1 inh | Pf growth 48h
O=C(Nc1nnc([C@@H]2C[C@H](O)[C@@H](CO)O2)s1)c1ccc(Oc2ccccc2)cc1 | 4%[18.4 µM] | / | / | / | /
COc1ccc(C2/C(=C(/O)c3ccc4c(c3)CC(C)O4)C(=O)C(=O)N2CCCn2ccnc2)cc1OC (stereo unspecified) | 0% | / | / | / | /
Clc1ccccc1-c1nn2c(-c3ccccn3)nnc2s1 | -10% | 3% | -16% | 8% | 8.3µM*
CC1CCN(C(=O)N2c3ccccc3Sc3ccccc32)CC1 | -5% | -28% | / | -56% | /
COc1ccc(-c2nn(CCC#N)cc2C(=O)NCc2ccccc2)cc1OC | 2% | 0% | 12µM* | 16% | 232%
CC12CC(NC(=O)N1c1cccc(C(=O)N3CCN(c4ccccc4)CC3)c1)c1ccccc1O2 (stereo unspecified) | -13% | -5% | ? | 5% | 8.3µM*
COc1ccc(NC(=O)CSc2nc3sc4c(c3c(=O)n2-c2ccc(OC)cc2)CCN(C)C4)cc1 | -3% | -8% | ? | 12% | ?
Cc1cc(C(=O)CSc2nnc(N)s2)c(C)n1CCc1ccc(Cl)cc1 | -2% | -5% | ? | -2% | -21%
OCc1ccc(O)c2ncccc12 | -13% | 5% | ? | -77% | 9.3µM*
Cn1nc(-c2ccc(C(=O)Nc3cccnc3)cc2)c2ccccc2c1=O | -6% | ? | ? | 1% | 6.6µM*
COc1ccc(CCNc2nc(-c3ccc(O)cc3)cs2)cc1OC | -15% | -2% | 10µM* | ? | ?
COC(=O)Nc1ccc(S(=O)(=O)N2CCCCC2C(=O)O)cc1 (stereo unspecified) | 3% | 0% | ? | 0% | -5%
Cc1ccc(NC(=O)CSc2nc(=O)n(CCCN3CCOCC3)c3c2CCCC3)cc1 | -13% | -2% | -24% | / | 13µM*
COc1ccccc1C(=O)COC(=O)c1cc(S(=O)(=O)N2CCCCC2)ccc1N1CCOCC1 | 2% | 9% | ? | / | 9.3µM*
O=C(Nc1ccc(F)cc1)Nc1cccnc1 | -1% | -1% | 32% | 0% | 20%
COc1cc(/C=N/N=C/c2cc(OC)c(O)c(OC)c2)cc(OC)c1O | 12% | 2% | 4.1µM* | -6% | 10µM*
COC(=O)CNC(c1ccccc1)c1cc(Br)ccc1NC(=O)OCc1ccccc1 (stereo unspecified) | -5% | -8% | ? | 5% | ?
Cc1ccc(C)c(OCCC(=O)OCc2csc(CC(=O)Nc3ccccc3C)n2)c1 | 0% | 0% | ? | / | 12µM*
CC1(c2ccccc2)NC(=O)N(NC(=O)COC(=O)c2cc(Br)ccc2O)C1=O (stereo unspecified) | -6% | 0% | -3% | / | 0%
Cc1ccc(S(=O)(=O)N(C)c2ccc(C(=O)N(C)Cc3nc4ccccc4c(=O)[nH]3)cc2)cc1 | 17% | -2% | 5.9µM* | / | 12µM*
Fc1cccc(NC(=S)Nc2ccc(Br)cc2)c1 | 7% | -21% | ? | -39% | 59%
CC1(C)CC(=O)C2=C(C1)NC1=C(C(=O)c3ccccc31)C2c1ccc(Cl)cc1 (stereo unspecified) | -21% | 9% | ? | 9% | ?
COc1ccc(-c2csc(NC(=O)CCN3C(=O)C4CC=CCC4C3=O)n2)cc1OC (stereo unspecified) | 3% | -2% | ? | / | 10µM*
COc1nc(Nc2cccc(F)c2)nc(OC)n1 | 7% | 4% | 1% | -8% | -7%
Cc1ccc(OCC(=O)NC2CCCc3ccccc32)c(C)c1 (stereo unspecified) | -5% | -31% | ? | -10% | -5%
SMILES | RE007 growth inh | SARS PLP yeast | Pf growth 96h | NS1 inh | Pf growth 48h
CCOC(=O)c1[nH]c2ccccc2c1NC(=O)c1ccc(S(=O)(=O)N2CCOCC2)cc1 | 6% | 6% | 15µM* | 20% | ?
CC[n+]1c(SC)ccc2cc(OC)ccc21 | -8% | 2% | -2% | 0% | 0.74µM*
COc1cccc(NC(=O)C2CCN(C(=O)[C@@H]3Cc4ccccc4CN3C(=O)OC(C)(C)C)CC2)c1 | 17% | 3% | ? | 9% | 10µM*
Cc1ccc(C)c(N2CCN(S(=O)(=O)c3ccc4c(c3)NC(=O)CO4)CC2)c1 | 0% | -4% | 13µM* | -36% | -10%
C[C@H](NC(=O)N1CCn2c1nc1ccccc12)C(=O)NCc1ccccc1 | -1% | ? | -7% | -4% | -11%
CCOC(=O)c1c(CN(C)C)n(-c2ccc(C)cc2)c2cc(Br)c(O)cc12 | 16% | 3% | 0.33µM* | 4% | 0.74µM*
CN(c1ccccc1)S(=O)(=O)c1cccc(NC(=O)c2cc(=O)c3ccccc3o2)c1 | 4% | -1% | 10µM* | / | ?
O=C(NCc1ccncc1)c1ccc2nc(Cc3ccccc3F)oc2c1 | -12% | -3% | ? | 3% | 15%
Cn1c(C(=O)NC2CCCCCC2)cc2c(=O)n(C)c3ccccc3c21 | -5% | -3% | -8% | -41% | /
COc1cc2c(cc1OC)C1O[C@](CCCCN3C(=O)c4ccccc4C3=O)(C2)Oc2c1c(=O)oc1ccccc21 | / | -1%[6.58 µM] | ? | 21% | ?
CCOC(=O)/C=C/C(=O)Nc1ccc(-c2nnc3n2CCCCC3)cc1 | -10% | 0% | 0.33µM* | 0% | ?
COc1ccc(-c2nn(CCC#N)cc2C(=O)Nc2ccccc2)cc1OC | 5% | 1% | -12% | 16% | 72%
CC/C(=C/c1sc2ccccc2[n+]1CC)SC | -24% | -2% | 1.7µM* | 7% | ?
Cc1ccc(N2C(=O)CC(Sc3nc4ccccc4o3)C2=O)cc1Cl (stereo unspecified) | 10µM* | -30% | 1% | -5% | 32%
O=C(O)Cn1c2ccccc2c2n[nH]c(=S)nc21 | 8% | 9% | 3.7µM* | 2% | -5%
O=C(NC1CCCCCCC1)c1ccc(F)c(S(=O)(=O)N2CCOCC2)c1 | 0% | -2% | ? | / | ?
COc1cc2c(cc1OC)CN(c1ccc(C(F)(F)F)cn1)CC2 | ? | -6% | 38% | -29% | 19%
Cc1c(Cl)c(C(=O)N2CCCCCC2)nn1C | -3% | -4% | 10% | 14% | 5%
COc1ccccc1C(=O)NC(=S)Nc1ccc(NC(=O)c2ccco2)cc1 | -2% | -3% | 5.2µM* | 3% | ?
C[C@H]1CCCCO[C@@H](CN(C)C(=O)NC2CCCCC2)[C@@H](C)CN([C@@H](C)CO)C(=O)c2cc(NC(=O)Cc3ccccc3)ccc2O1 | 7% | / | / | / | /
NS(=O)(=O)c1ccc(N2C(=O)CCCC2=O)cc1 | 11% | / | / | / | /
O=C1NCCCc2nonc21 | -10% | -1% | 55% | -2% | 9%
